For six sequences, binding signal results are on record in article PMC5349851, “Combinatorial bZIP dimers display complex DNA-binding specificity landscapes”.

Among the targets are FOS;CEBPG (Homo sapiens;Homo sapiens, UniProt P01100;P53567 128-201;52-130, |); CEBPA;CEBPA (Homo sapiens;Homo sapiens, UniProt P49715;P49715 273-345;273-345, |); JUN;ATF3 (Homo sapiens;Homo sapiens, UniProt P05412;P18847 243-316;77-150, |); JUN;JUN (Homo sapiens;Homo sapiens, UniProt P05412;P05412 243-316;243-316, |); ATF4;CEBPG (Homo sapiens;Homo sapiens, UniProt P18848;P53567 269-346;52-130, |); ATF4;CEBPA (Homo sapiens;Homo sapiens, UniProt P18848;P49715 269-346;273-345, |); BATF3;ATF4 (Homo sapiens;Homo sapiens, UniProt Q9NR55;P18848 26-99;269-346, |); ATF4;ATF4 (Homo sapiens;Homo sapiens, UniProt P18848;P18848 269-346;269-346, |).

Experiment in all cases: SELEX-seq (CSI, HT-SELEX, round 3); SELEX-seq: 1x PBS (10 mM phosphate, 137 mM NaCl, 2.7 mM KCl) pH 7.6, 2.5 mM DTT, 50 ng/ul poly dI-dC, 0.1% BSA, 50 nM biotinylated bZIP (1:3 with partner for heterodimers), 100 nM library, room temperature, 1 h, 3 rounds; high values mean tight binding
What all share (conditions): protein: recombinant;recombinant; copies: 1;1; dsDNA, one strand shown

The target of another experiment is T1, CEBPG;CEBPG (Homo sapiens;Homo sapiens, UniProt P53567;P53567 52-130;52-130, |).
T1 sequence 1: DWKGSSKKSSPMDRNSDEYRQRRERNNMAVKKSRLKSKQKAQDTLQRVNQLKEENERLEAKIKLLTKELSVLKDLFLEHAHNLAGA
T1 sequence 2: T1 sequence 1

A further experiment has as its target T2, BATF3;ATF3 (Homo sapiens;Homo sapiens, UniProt Q9NR55;P18847 26-99;77-150, |).
T2 sequence 1: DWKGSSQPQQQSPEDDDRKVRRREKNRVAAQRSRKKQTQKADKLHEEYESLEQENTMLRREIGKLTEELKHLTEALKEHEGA
T2 sequence 2: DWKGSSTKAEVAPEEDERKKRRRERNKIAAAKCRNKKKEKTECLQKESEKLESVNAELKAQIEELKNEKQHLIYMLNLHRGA

FOS;CEBPG, sequence (P01100 other isoform, or with tags, fused parts or gaps |): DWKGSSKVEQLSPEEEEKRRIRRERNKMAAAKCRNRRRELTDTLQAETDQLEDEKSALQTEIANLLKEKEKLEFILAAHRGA
JUN;JUN, sequence (P05412 other isoform, or with tags, fused parts or gaps |, chain 1 of 2): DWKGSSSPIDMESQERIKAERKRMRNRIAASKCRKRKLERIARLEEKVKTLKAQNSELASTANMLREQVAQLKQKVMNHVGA
JUN;JUN, sequence (P05412 other isoform, or with tags, fused parts or gaps |, chain 2 of 2): as the sequence (P05412 other isoform, or with tags, fused parts or gaps |, chain 1 of 2) above
JUN;ATF3, sequence (P05412 other isoform, or with tags, fused parts or gaps |): as the sequence (P05412 other isoform, or with tags, fused parts or gaps |, chain 1 of 2) above
CEBPA;CEBPA, sequence (P49715 other isoform, or with tags, fused parts or gaps |, chain 1 of 2): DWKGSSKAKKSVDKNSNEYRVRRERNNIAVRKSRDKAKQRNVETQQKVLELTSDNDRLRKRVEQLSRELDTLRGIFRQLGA
CEBPA;CEBPA, sequence (P49715 other isoform, or with tags, fused parts or gaps |, chain 2 of 2): as the sequence (P49715 other isoform, or with tags, fused parts or gaps |, chain 1 of 2) above
ATF4;CEBPA, sequence (P18848 other isoform, or with tags, fused parts or gaps |, chain 1 of 2): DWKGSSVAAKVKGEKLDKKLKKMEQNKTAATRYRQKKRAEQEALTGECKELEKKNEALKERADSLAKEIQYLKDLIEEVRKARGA
ATF4;CEBPA, sequence (P49715 other isoform, or with tags, fused parts or gaps |, chain 2 of 2): as the sequence (P49715 other isoform, or with tags, fused parts or gaps |, chain 1 of 2) above
ATF4;ATF4, sequence (P18848 other isoform, or with tags, fused parts or gaps |, chain 1 of 2): as the sequence (P18848 other isoform, or with tags, fused parts or gaps |, chain 1 of 2) above
ATF4;ATF4, sequence (P18848 other isoform, or with tags, fused parts or gaps |, chain 2 of 2): as the sequence (P18848 other isoform, or with tags, fused parts or gaps |, chain 1 of 2) above
ATF4;CEBPG, sequence (P18848 other isoform, or with tags, fused parts or gaps |): as the sequence (P18848 other isoform, or with tags, fused parts or gaps |, chain 1 of 2) above

With ATGATGCAAT, the binding signal is 0.64 relative CSI intensity (max = 1) with FOS;CEBPG; 0.133 relative CSI intensity (max = 1) with CEBPG;CEBPG; 0.124 relative CSI intensity (max = 1) in the experiment with CEBPA;CEBPA; 0.136 relative CSI intensity (max = 1) with JUN;ATF3; 0.00263 relative CSI intensity (max = 1) with JUN;JUN; 0.965 relative CSI intensity (max = 1) with ATF4;CEBPG. In addition, the binding signal with ATF4;CEBPA was 1 relative CSI intensity (max = 1); with BATF3;ATF3, 0.00189 relative CSI intensity (max = 1); in the experiment with BATF3;ATF4, 0.00441 relative CSI intensity (max = 1).

As for ATGACGCAAT, the binding signal with FOS;CEBPG was 0.92 relative CSI intensity (max = 1); with CEBPG;CEBPG, 0.307 relative CSI intensity (max = 1); in the experiment with CEBPA;CEBPA, 0.292 relative CSI intensity (max = 1); with JUN;ATF3, 0.267 relative CSI intensity (max = 1); with JUN;JUN, 0.0387 relative CSI intensity (max = 1); in the experiment with ATF4;CEBPG it was 1 relative CSI intensity (max = 1). Moreover, the binding signal in the experiment with ATF4;CEBPA was 0.929 relative CSI intensity (max = 1); in the experiment with BATF3;ATF3, 0.00445 relative CSI intensity (max = 1); with BATF3;ATF4, 0.00858 relative CSI intensity (max = 1).

Turning to ATGACGTCAT, the binding signal is 0.508 relative CSI intensity (max = 1) with FOS;CEBPG; 0.00362 relative CSI intensity (max = 1) with CEBPG;CEBPG; 0.015 relative CSI intensity (max = 1) with CEBPA;CEBPA; 0.367 relative CSI intensity (max = 1) with JUN;ATF3; 1 relative CSI intensity (max = 1) with JUN;JUN; 0.465 relative CSI intensity (max = 1) in the experiment with ATF4;CEBPG. Further, the binding signal was 0.584 relative CSI intensity (max = 1) in the experiment with ATF4;CEBPA, 1 relative CSI intensity (max = 1) with ATF4;ATF4, 0.146 relative CSI intensity (max = 1) in the experiment with BATF3;ATF3 and 0.748 relative CSI intensity (max = 1) with BATF3;ATF4.

With ATGACGGAAT, the binding signal with FOS;CEBPG is 0.0215 relative CSI intensity (max = 1); with JUN;ATF3, 0.0994 relative CSI intensity (max = 1); with JUN;JUN, 0.0116 relative CSI intensity (max = 1); with ATF4;CEBPG, 0.0162 relative CSI intensity (max = 1); with ATF4;CEBPA, 0.133 relative CSI intensity (max = 1); with BATF3;ATF3, 0.00122 relative CSI intensity (max = 1). In addition, in the experiment with BATF3;ATF4, the binding signal is 0.00174 relative CSI intensity (max = 1).

For CCTGACGTCA, the binding signal was 0.0189 relative CSI intensity (max = 1) with FOS;CEBPG; 0.177 relative CSI intensity (max = 1) in the experiment with JUN;ATF3; 0.0544 relative CSI intensity (max = 1) with JUN;JUN; 0.0346 relative CSI intensity (max = 1) in the experiment with ATF4;CEBPG; 0.127 relative CSI intensity (max = 1) with ATF4;CEBPA; 0.0219 relative CSI intensity (max = 1) with ATF4;ATF4. Also, the binding signal in the experiment with BATF3;ATF3 was 0.0499 relative CSI intensity (max = 1); with BATF3;ATF4, 0.0241 relative CSI intensity (max = 1).

Consider ATGACGTAAT, for which the binding signal with FOS;CEBPG was 0.482 relative CSI intensity (max = 1); with CEBPG;CEBPG it was 0.0508 relative CSI intensity (max = 1); with CEBPA;CEBPA, 0.0784 relative CSI intensity (max = 1); with JUN;ATF3, 0.313 relative CSI intensity (max = 1); in the experiment with JUN;JUN it was 0.091 relative CSI intensity (max = 1); with ATF4;CEBPG it was 0.652 relative CSI intensity (max = 1). The binding signal is 0.695 relative CSI intensity (max = 1) in the experiment with ATF4;CEBPA, 0.00204 relative CSI intensity (max = 1) with ATF4;ATF4, 0.0292 relative CSI intensity (max = 1) with BATF3;ATF3 and 0.048 relative CSI intensity (max = 1) with BATF3;ATF4.
